DUSP3 inh: VHR1 (DUSP3) phosphatase inhibition. P51452. recombinant VHR phosphatase, colorimetric substrate read-out. inhibition, % at 20 µM. 50,000 compounds, 0.7% hits; in the data active means inhibition above about 60%
Target sequence (P51452 whole entry, looked up): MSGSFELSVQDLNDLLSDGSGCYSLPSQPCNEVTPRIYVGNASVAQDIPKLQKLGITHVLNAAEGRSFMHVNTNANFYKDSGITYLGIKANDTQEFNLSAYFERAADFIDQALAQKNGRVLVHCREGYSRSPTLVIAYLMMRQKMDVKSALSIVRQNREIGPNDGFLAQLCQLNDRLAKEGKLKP
* hit, by the source's call. The entries come from a sample that favours hits as a whole.

SMILES | DUSP3 inh
O=C(c1ccccc1Cl)N1CCN(c2nc3ccccc3s2)CC1 | -4
COc1ccc(NC(=O)Cc2ccc(Br)cc2)c(OC)c1 | 26
CN(C)c1ccc(/C=C2\C(=O)NC(=O)N(c3ccccc3Cl)C2=O)cc1 | -10
COc1ccccc1C/C(N)=N/OC(=O)COc1ccc(C(C)(C)C)cc1 | -11
CC1(C)CC(=O)C2=C(C1)Nc1ccccc1N(C(=O)c1ccc(Cl)cc1)C2c1ccco1 (centres undefined) | -77
Cc1ccc(C)n1-n1cnc2scc(-c3ccccc3)c2c1=O | 14
O=C(COc1ccc(Cl)cc1)Nc1ccccc1C(F)(F)F | -2
COc1ccc(CC2S/C(=N\N=C\c3ccc(C(C)C)cc3)NC2=O)cc1 (centres undefined) | -8
O=S(=O)(NCCCNS(=O)(=O)c1ccc(Cl)cc1)c1ccc(Cl)cc1 | -13
COc1cc(N)ccc1-n1c(C)ccc1C | 70*
Clc1ccc(C=NN2CCN(Cc3ccccc3)CC2)cc1 | 12
CCOC(=O)c1[nH]nc2c1C(=O)N(c1ccc(OC)c(Br)c1)C2=O | 4
Nc1ccc(C2=Nc3cccc4cccc(c34)N2)cc1 | 85*
CCN1C(=O)/C(=C\c2ccc(-c3ccc(F)cc3)o2)SC1=S | -5
Cc1ccc(-c2csc(N)c2C(=O)OC(C)C)cc1C | 84*
C(=N\N(c1ccccc1)c1ccccc1)/c1ccccc1 | -12
O=C(O)C1C2CCCC1C2c1ccccc1 (centres undefined) | 101*
Cc1[nH]c2c(Cl)cccc2c(=O)c1CN1CCN(C)CC1 | -5
COCCOC(=O)C1=C(C)NC(=S)NC1c1ccccc1OC (centres undefined) | 10
O=C1NC(=S)N(c2ccccc2F)C(=O)/C1=C/c1ccc(I)o1 | 86*
Cc1ccc(N2NC(=O)/C(=C/c3ccc4c(c3)OCO4)C2=O)cc1C | -6
CCOC(=O)c1c(NC(=O)c2cccc(OC)c2)sc(C(=O)Nc2ccccc2F)c1C | 115*
Cc1c(Cl)cccc1N=C1NC(=O)/C(=C/c2ccc3c(c2)OCO3)S1 | 24
COc1ccccc1-c1cc(C(=O)O)c2ccccc2n1 | 11
CCc1ccccc1N1C(=O)/C(=C/c2cc(C)n(-c3cccnc3)c2C)C(=O)NC1=S | 11
SMILES | DUSP3 inh
CCOc1ccccc1C1Nc2ccccc2NC2=C1C(=O)CC(c1ccc(OC)c(OC)c1)C2 (centres undefined) | 44
O=C(Nc1nc(-c2cccs2)cs1)c1ccc(Cl)cc1Cl | -10
Brc1ccc(OCCOc2ccc(/C=N/n3cnnc3)cc2)cc1 | 114*
COc1ccc(-c2nc3sc4c(c3c(=O)[nH]2)CCCC4)cc1C | 61*
CC(C)C1S/C(=N/N=C/c2ccc(O)cc2)NC1=O (centres undefined) | 93*
COc1ccc(Cl)cc1/C=C1/C(=O)NN(c2cccc(Br)c2)C1=O | 6
CCC(C)N1C(=O)C(=O)N(C2CCCCC2)C1=O (centres undefined) | -7
CCc1ccc(NC(=O)c2ccc(Cl)cc2)cc1 | -12
O=C1C=C(NCCc2c[nH]c3ccccc23)CC(c2ccccc2)C1 (centres undefined) | 29
CC(C)OC(=O)C1C(=O)CC(C)(O)C(C(=O)OC(C)C)C1/C=C/c1ccccc1 (centres undefined) | -18
O=C1CC(c2ccccc2)CC2=C1C(c1ccc(-c3ccccc3)cc1)Nc1ccccc1N2 (centres undefined) | 4
O=c1[nH]c(=S)[nH]c2sc3c(c12)CCN(Cc1ccccc1)C3 | 51
Cc1nn(-c2ccccc2)c2c1C(c1c(O)ccc3ccccc13)C(C#N)=C(N)O2 (centres undefined) | 17
O=c1[nH]cc(NN=c2c(=O)c3ccccc3c2=O)c(=O)[nH]1 | -13
CCn1c2c(c3cc(C)ccc31)CCCC2=O | -15
COC(=O)C1C2C(=O)N(c3ccccc3)C(=O)C12c1ccc(Cl)cc1 (centres undefined) | -2
Fc1ccccc1-n1nnnc1SCc1cc2c(cc1Cl)OCO2 | 114*
Cn1c(=O)c2c([nH]c(=S)n2Cc2ccccc2Cl)n(C)c1=O | 95*
Cc1cc(/C=N/c2nc3ccc(Br)cc3n2C)c(O)c([N+](=O)[O-])c1 | 18
CC1=C(C(=O)OCCCc2ccccc2)C(c2c(F)cccc2Cl)CC(=O)N1 (centres undefined) | 8
CC1(C)C=C(/C=C/c2ccccc2)NC(=S)N1 | 17
COC(=O)C1=C(C)NC2=C(C(=O)CC(c3ccccc3Cl)C2)C1c1ccc(Cl)cc1 (centres undefined) | 13
Cc1nnc(SC(=O)Cn2c3ccccc3c3ccccc32)s1 | -21
Cc1cc(/C=N/n2cnnc2)c(C)n1-c1ccc(F)cc1 | -5
CCOc1cc(/C=C2/N=C(c3ccc(NC(C)=O)cc3)OC2=O)ccc1OCc1ccccc1 | 86*
SMILES | DUSP3 inh
CC1=C(C#N)c2nc(N)c(C#N)c(C)c2/C1=C\c1ccc(C)o1 | 54
CCCCNC(=O)CCC(=O)NN(C)C | -5
Nc1ccc(Oc2ccc(N)cc2)cc1 | 10
CCn1c2ccccc2c2cc(NC(=O)c3ccccc3Cl)ccc21 | -37
Cc1cc(/C=N\Nc2ccc([N+](=O)[O-])cn2)c(C)n1-c1ccccc1F | -4
COc1ccc(C2CC(=O)C3=C(C2)Nc2ccccc2NC3c2ccc(-c3ccccc3)cc2)cc1OC (centres undefined) | -16
Cc1n[nH]c(C)c1CCCOc1ccc(Cl)cc1 | -6
CCOc1ccccc1NC(=O)c1c(NC(=O)c2ccccc2F)sc2c1CCC(C)C2 (centres undefined) | -10
COc1ccc(OC)c2c1C(=O)c1ccccc1C2=O | 94*
COc1ccc(OC)c(NC(=O)C2C3C4CCC(C4)C23)c1 (centres undefined) | 0
CCN1C(=O)/C(=C\c2cccc(OS(=O)(=O)c3ccc(C)cc3)c2)SC1=S | -3
Cc1ccc(N2NC(=O)/C(=C\c3cccc([N+](=O)[O-])c3)C2=O)cc1 | 22
Cc1ccc(OCC(=O)NN)c(Br)c1 | -19
Cc1ccc(N2C(=O)NC(=O)/C(=C\c3ccc(OCc4ccc(C(=O)O)cc4)cc3)C2=O)cc1 | 19
COc1cccc(-c2cc(C(=O)Nc3sc(C)c(C)c3C(N)=O)c3ccccc3n2)c1 | 7
CC1(C)CC(=NNC(=O)c2ccc(Br)o2)CC(C)(C)N1 | -9
O=[N+]([O-])c1ccc(N/N=C\c2ccc(N3CCOCC3)o2)nc1 | 48
Cc1ccc(C(=O)Nc2cc(Cl)ccc2C)cc1C | -14
COc1c(O)ccc(/C=N/NC(=O)C(O)c2ccccc2)c1[N+](=O)[O-] (centres undefined) | -8
Cc1ccc(C)c(S(=O)(=O)Nc2cc(Br)c(O)c3ccccc23)c1 | 10
COC(=O)C1C2C(=O)N(c3ccc([N+](=O)[O-])cc3)C(=O)C12c1ccc(C)cc1 (centres undefined) | 116*
CCN1C(=O)/C(=C/c2ccc(N3CCCC3)cc2)C(=O)NC1=S | 33
O=C1NN(c2ccc(Cl)c(Cl)c2)C(=O)/C1=C/c1cccc([N+](=O)[O-])c1 | 78*
Nc1nc(SCc2ccc(Cl)cc2)nc2sc3c(c12)CCN(Cc1ccccc1)C3 | 4
Cc1ccc(OCCCN2CCOCC2)c(C(C)(C)C)c1 | -1
S=C(NCCN1CCOCC1)Nc1cccc(Cl)c1 | 12
O=C(COc1ccc(Cl)cc1)Nc1nc(-c2ccc(Cl)cc2)cs1 | 2
COc1ccc(-n2c(/C=C/c3c(C)n(C)c4ccc(OC)cc34)nc3ccccc3c2=O)cc1 | 3
CCc1nnc2c3c4c(sc3nc(C)n12)CCC4 | -7

Assay outcomes (PubChem)
